Screens as filed in PubChem.
FMDV antiviral: foot and mouth disease virus antiviral activity; FMDV antiviral cell-based qHTS; 410,000 compounds, 1.2% hits; AID 1159524; Potency, µM (series often up to 57.9 µM), inactives show at the highest dose activity change, negative = inhibition, actives largely listed as inhibitors; calls by dose curve; tested in HEK293T cells; note: read-out not given here; nearly all actives have a fitted effect of over 45% in size
Sm TGR inh: blocks Schistosoma mansoni thioredoxin glutathione reductase. Potency, µM (highest dose often 114 µM), without a hit: top-dose activity change, negative = inhibition, hits mostly inhibitors. 360,000 compounds, 3% hits. Q962Y6. AID 485364. purified TGR, DTNB reduction, TNB absorbance 405 nm; note: nearly all actives have a fitted effect of over 60% in size
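Kinetic colorimetric format: TGR-catalysed, NADPH-driven DTNB reduction monitored via TNB absorbance. Enzyme dispensed at 20 nM; compound exposure 15 min at room temperature before reaction start.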
TbPYK inhibitor: blocks Trypanosoma brucei pyruvate kinase; 410,000 compounds, 0.12% hits; Potency, µM (series often up to 76.8 µM), inactives show top-dose activity, negative = inhibition, usual class: inhibitors; AID 624173; Q57TT1; TbPYK enzyme, Kinase-Glo Plus ATP luminescence, 45 min; note: nearly all actives have a fitted effect of over 50% in size
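Activity of T. brucei pyruvate kinase was followed by Kinase-Glo Plus luminescence after the enzyme reacted 45 min at room temperature with 130 uM ADP (final) and substrate. Test compounds were added before ADP at multiple concentrations.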
RE007 growth inh: less growth of the S. pombe RE007 Vpr strain | S. pombe RE007 Vpr strain, BacTiter-Glo ATP luminescence, 24 h | 360,000 compounds, 0.21% hits | Potency, µM (top dose mostly 92.2 µM), inactives show at the highest dose activity change, negative = less growth, hits mostly inhibitors; active = well fitted falling curve with a large enough effect; inconclusive = small, poorly fitted or top-dose-only effect; inactive = no such curve, though single readings can be large or run the other way; note: nearly all actives have a fitted effect of over 50% in size
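Fission yeast strain RE007, carrying one chromosomally integrated HIV-1 vpr copy, was seeded at OD 0.01 in PMG+AL medium with 23 nL pinned compound. After 24 h at 30 °C and 99% humidity, viability was read by BacTiter-Glo luminescence.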
An asterisk follows results filed as active; ? = inconclusive; / = no result shown. Rows were chosen to be rich in hits. Some 3.7% of all compounds tested hit in one or more screens of this group. Unless noted, calls come from the whole dose curve; as a rule, active = well fitted curve in the direction sought with a large enough effect; inconclusive = small, poorly fitted or top-dose-only effect, or another doubt; inactive = no such curve, though single readings can be large; an effect the other way counts as inactive or inconclusive. % is set by controls: 0 for no effect and ±100 for the full control effect; potency is the fitted concentration of half-maximal effect.

SMILES	FMDV antiviral	Sm TGR inh	TbPYK inhibitor	RE007 growth inh
O=C(NCCn1cccc1)c1cccc2ccccc12	26.7%	28.2µM*	-21.0%	-8.6%
OC1(c2ccc3c(c2)CN(Cc2ccccn2)CCO3)CCN(c2ccccc2F)CC1	-7.6%	/	/	/
O=C(NC(=S)N1CCCc2ccccc21)c1ccco1	2.2%	28.2µM*	1.4%	12.5%
COCCN1CCn2c(nc3cc(NC(C)=O)ccc32)C1	10.3%	14.1µM*	-1.6%	-13.9%
COCCCn1cnc2c(c1=O)c1nc3ccccc3nc1n2-c1ccc(C)cc1	0.0%	-7.5%	-5.8%	-2.7%
CCNC(=O)[C@H]1CCCN1C(=O)[C@H](CCCN=C(N)N)NC(=O)[C@H](CC(C)C)NC(=O)[C@H](CC(C)C)NC(=O)[C@@H](Cc1ccc(O)cc1)NC(=O)[C@H](CO)NC(=O)[C@@H](Cc1c[nH]c2ccccc12)NC(=O)[C@H](Cc1cnc[nH]1)NC(=O)[C@@H]1CCC(=O)N1	/	/	-5.9%	/
O=C(NNC(=O)c1cc(-c2ccco2)nc2ccccc12)c1ccccc1	13.4%	11.2µM*	-2.9%	3.7%
Nc1ccc(-c2nc3cc(N)ccc3s2)cc1	-10.8%	1.5%	-7.3%	-11.7%
COC(CN(C(=O)CCl)C(C(=O)NC1CCCCC1)c1ccc(Cl)cc1)OC (centres undefined)	?	22.4µM*	3.0%	-4.5%
CC1CCc2noc(NC(=O)c3ccccc3[N+](=O)[O-])c2C1 (centres undefined)	-9.1%	-5.9%	1.9%	/
Cc1cc(C)cc(NS(=O)(=O)c2ccc3c(c2)CCCN3C(=O)C2CCC2)c1	-15.7%	0.4%	-0.1%	/
O=C(Nc1cccc(S(=O)(=O)N2CCCCC2)c1)c1ccc(S(=O)(=O)C(F)F)cc1	28.2µM*	2.4%	1.3%	3.3%
Cc1ccc(S(=O)(=O)N2CCN(Cc3nnc(-c4c(-c5ccccc5)noc4C)o3)CC2)cc1	39.8µM*	-3.0%	-8.0%	9.9%
O=C1CC(N(O)C2CC(=O)N(Cc3ccccc3)C2=O)C(=O)N1Cc1ccccc1 (centres undefined)	?	?	-20.9%	44.7µM*
CCCCC/C=C/C/C=C/CCCCCCCC(=O)NC(C)c1ccccc1 (centres undefined)	/	/	-2.1%	/
O=C(/C=C/c1c(Cl)cccc1Cl)N1CCOCC1	45.8%	-19.5%	-1.7%	21.4%
Cc1sc(NC(=O)c2ccco2)c(C(c2cccnc2)N2CCN(c3ccc(F)cc3)CC2)c1C (centres undefined)	?	22.4µM*	-4.0%	-1.7%
CCOc1ccc(N=Nc2ccc(O)c3ncccc23)cc1	13.6%	1.3%	-5.6%	-7.8%
CCOc1ccccc1C1CC(=O)Nc2cc(C)c(C)cc21 (centres undefined)	-18.3%	1.8%	3.3%	4.9%
CN(C)c1ccc(C=c2c3cc([N+](=O)[O-])ccc3n3c2cc(-c2ccccc2)[n+]3C)cc1	31.6µM*	/	?	?
Clc1ccccc1C1=CC(c2ccco2)n2ncnc2N1 (centres undefined)	-20.5%	12.6µM*	-19.0%	20.7%
CC(C)c1ccc(NC(=O)Cn2cc(S(=O)(=O)N3CCN(c4ccccc4F)CC3)c3ccccc3c2=O)cc1	-19.3%	-1.1%	-0.2%	/
CC(C)CCn1c(N2CCCC2)nc2c1c(=O)n(C)c(=O)n2C	1.9%	-2.6%	2.1%	8.6%
O=C(CCN1CCN(c2ccccc2F)CC1)c1ccc(Br)cc1	-23.4%	0.0%	-14.3%	31.6µM*
O=C(CC1SC(=O)N(c2ccccc2)C1=O)Nc1ccccc1 (centres undefined)	31.6%	?	3.9%	?
SMILES	FMDV antiviral	Sm TGR inh	TbPYK inhibitor	RE007 growth inh
CCOC(=O)Nc1ccc2c(c1)nc1n2CCN(CCOC)C1	3.2%	-14.7%	2.8%	12.1%
CCCc1[nH]nc2c1C(c1ccc(OCCN3CCOCC3)c(OC)c1)C(C#N)=C(N)O2 (centres undefined)	-28.8%	0.0%	-0.6%	-4.7%
COc1ccccc1-c1nn(CCC(=O)Nc2ccccc2)c2nc(C)cc(C)c12	0.0%	-0.3%	6.5%	/
CCN(Cc1ccccc1)C(=O)Cn1ncc2c(=O)oc3ccc(C)cc3c21	-6.6%	4.0%	-7.7%	/
COC(=O)N1C(=O)[C@](c2ccsc2)(C(C)C)N1C(=O)OC	?	31.6µM*	-8.3%	-2.8%
COc1cc(/C=N/NS(=O)(=O)c2ccc(C)c([N+](=O)[O-])c2)cc([N+](=O)[O-])c1O	-15.6%	?	-13.9%	-1.5%
CN1C(=O)C(=Cc2ccccc2Oc2ccc(Cl)c(F)c2)C(=O)N(C)C1=O	?	31.6µM*	?	-10.9%
